Source: PubChem (several laboratories)
Mdm2-MdmX inh = inhibitors of human Mdm2-MdmX association, primary screen, cell-based, luminescence, split luciferase, SaOS-2, uHTS | SaOS-2 split-luciferase Mdm2/MdmX complementation | inhibition, % at 8 µM | actives 3% (n = 330,000) | Protein Mdm4 (Homo sapiens) + E3 ubiquitin-protein ligase Mdm2 (Homo sapiens), …;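 active means inhibition of at least 50% at 8 µM in the primary screen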
Target sequence (O15151 whole entry, looked up): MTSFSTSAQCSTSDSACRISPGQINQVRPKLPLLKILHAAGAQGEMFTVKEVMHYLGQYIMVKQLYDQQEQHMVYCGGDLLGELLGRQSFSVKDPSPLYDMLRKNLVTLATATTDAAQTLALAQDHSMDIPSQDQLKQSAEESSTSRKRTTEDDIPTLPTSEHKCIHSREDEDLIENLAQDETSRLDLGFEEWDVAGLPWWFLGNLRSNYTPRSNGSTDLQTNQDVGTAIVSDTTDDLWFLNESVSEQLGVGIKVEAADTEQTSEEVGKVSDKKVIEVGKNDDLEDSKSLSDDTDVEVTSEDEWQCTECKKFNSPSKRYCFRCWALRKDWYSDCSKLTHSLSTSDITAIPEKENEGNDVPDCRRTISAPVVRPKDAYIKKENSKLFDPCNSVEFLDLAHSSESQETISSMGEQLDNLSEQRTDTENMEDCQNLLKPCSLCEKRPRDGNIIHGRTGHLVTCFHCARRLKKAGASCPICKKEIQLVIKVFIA
Target sequence (Q00987 whole entry, looked up): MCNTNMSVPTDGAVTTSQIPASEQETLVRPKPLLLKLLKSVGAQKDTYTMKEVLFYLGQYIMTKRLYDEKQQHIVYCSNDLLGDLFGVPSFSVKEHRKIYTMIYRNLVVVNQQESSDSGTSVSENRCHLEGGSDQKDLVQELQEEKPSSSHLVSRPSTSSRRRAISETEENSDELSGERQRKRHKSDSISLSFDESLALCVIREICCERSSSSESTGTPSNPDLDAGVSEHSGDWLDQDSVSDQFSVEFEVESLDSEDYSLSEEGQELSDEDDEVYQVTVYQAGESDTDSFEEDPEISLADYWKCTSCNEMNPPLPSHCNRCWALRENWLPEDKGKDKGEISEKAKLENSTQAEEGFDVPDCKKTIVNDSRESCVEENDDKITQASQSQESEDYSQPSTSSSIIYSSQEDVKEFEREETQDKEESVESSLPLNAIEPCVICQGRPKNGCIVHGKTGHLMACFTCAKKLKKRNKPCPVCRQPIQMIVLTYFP
Beta cell apopt = inhibitors of cytokine-induced beta cell apoptosis, primary screen, luminescence; INS-1E cytokine-induced death, ATP luminescence, 48 h; percent of positive-control rescue, neutral wells zero; protection from apoptosis, % (concentration not given with the values); actives 0.8% (n = 300,000);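 active means Every replicate reaches about 75%, or at least half do and their mean reaches it too, limit read from the data; inconclusive means At least half of replicates reach the limit but their mean does not; inactive means Under half of replicates reach the limit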;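 further: 0% = cytokine-treated negative control wells and 100% = positive control rescue; higher means more ATP so stronger rescue from cytokine killing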
Gli-Sufu antag = Gli-Sufu pathway antagonists, primary screen, luciferase luminescence, Sufu-KO-LIGHT cells, uHTS. inhibition, % at 5 µM. Sufu-KO-LIGHT fibroblasts, Gli luciferase reporter luminescence. AID 588413, 2011. actives 0.74% (n = 340,000);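 active means inhibition above about 55%, limit read from the data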;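 further: 0% = DMSO-treated cells and 100% = wells with medium but no cells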
PAX8 inh HTS = inhibitors of PAX8-driven TPO luciferase reporter, primary screen, RMG-I cells, single concentration. SteadyGlo, 24 h. inhibition, % at 12.6 µM. actives 1.2% (n = 360,000). AID 652154, 2013;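 active means mean replicate inhibition at least 60% with every replicate also reaching 60%; inconclusive means only one of the two criteria is met; inactive means mean below 60% and not all replicates reaching 60%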;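 further: luciferase light reporting Pax8 driven TPO promoter activity; plate controls were median of neutral control wells for no effect and mitoxantrone controls for full effect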
CSC inhib = cancer stem cell viability inhibitors, primary screen, luminescence | actives 1.1% (n = 300,000) | inhibition, % at 7.5 µM | AID 2717, 2010 | cancer stem cell-like cells viability; in the data active means inhibition above about 75%; inconclusive means no clear call, values can overlap the other calls; tested in HMLE shEcad cells
Shn3 inh set2 = reduction of Shn3 3'UTR firefly luciferase signal, primary screen, Schnurri-3 inhibitor project, cell-based, Clone20 osteoblasts, set 2 | Clone20 osteoblast Shn3 3'UTR firefly luciferase, 24 h | inhibition, % at 12.5 µM | actives 0.52% (n = 360,000);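 active means mean inhibition of at least 75% with every replicate also reaching 75%; inconclusive means mean inhibition at least 75% but some replicate below; inactive means mean inhibition below 75%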;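 further: 0% = median of neutral control wells and 100% = pilot-screen positive control compound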
Gli antag conf = Gli-SUFU pathway antagonists, confirmation, single concentration, luciferase luminescence, Sufu-KO-LIGHT cells; actives 40% (n = 2,500); AID 602428, 2012; Gli luciferase reporter; shares compounds with Gli-Sufu antag; inhibition, % at 5 µM;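 active means mean inhibition at 5 µM reaching about 45%, limit read from the data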;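 further: plate controls were DMSO-treated cells for no effect and wells lacking cells for full effect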
SufuKO cytotox = cytotoxicity in Sufu-KO-LIGHT cells, confirmation, cytotoxicity control for Gli-SUFU antagonist project, cell-based, ATP luminescence, single concentration; actives 32% (n = 2,500); cytotoxicity, % at 5 µM; shares compounds with Gli-Sufu antag;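 active means mean cytotoxicity at 5 µM above about 25%, limit read from the data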;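 further: cells exposed to compound overnight for roughly 16 to 18 hours; plate controls were DMSO wells with cells for no effect and medium without cells for full effect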
Wnt3a counter = Wnt3a reporter signal inhibition, confirmation, counter-screen for Gli-SUFU antagonist project, Wnt-LIGHT cells, luminescence, single concentration; shares compounds with Gli-Sufu antag; Wnt3a-driven luciferase reporter; inhibition, % at 6.25 µM; actives 20% (n = 2,500);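 active means mean inhibition above about 25%, limit read from the data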
Starred values were filed as active, the others as inactive; ? = inconclusive; nt = no result given. Compounds with a hit are over-represented: about 4% of the library has one in this group of screens.

SMILES	Mdm2-MdmX inh	Beta cell apopt	Gli-Sufu antag	PAX8 inh HTS	CSC inhib	Shn3 inh set2	Gli antag conf	SufuKO cytotox	Wnt3a counter
Cc1ccc(N2C(=O)CC(N3CCN(C4CCc5ccccc5C4)CC3)C2=O)cc1 (stereo not drawn)	3.6	-6.5	72.2*	nt	-15.7	8.3	24.2	7.9	-20.5
CN1CCN(c2ccc([N+](=O)[O-])cc2C(=O)c2ccccc2)CC1	25.9	-10.9	1.9	18.1	-6.0	-26.6	nt	nt	nt
Cc1cc(Nc2ccccc2Br)n2nc(C)nc2n1	-26.2	-4.7	53.9	-5.2	-7.9	-6.4	12.0	4.4	8.5
N#Cc1ccc(-c2ccc3c(c2)[C@H]2[C@H](CCN2C(=O)c2ccccc2F)[C@@H](CO)N3)cc1	nt	nt	nt	1.9	nt	nt	nt	nt	nt
COCCn1c(SCCCc2ccccc2)nc2c1c(=O)[nH]c(=O)n2C	16.8	2.2	7.9	nt	32.3	-13.0	nt	nt	nt
N#CCSc1nnc(-c2ccc(S(=O)(=O)N3CCOCC3)cc2)n1CC1CCCO1 (stereo not drawn)	-3.8	2.3	94.0*	-3.0	-17.4	11.2	30.3	2.5	9.8
COc1ccccc1C(=O)Nc1ccc2c(c1)C(=O)N(C)[C@@H]1CC[C@@H](CC(=O)NCCc3ccncc3)O[C@H]1CO2	nt	nt	nt	1.3	nt	nt	nt	nt	nt
CCCN(C)C[C@H]1OCCCC[C@H](C)Oc2ccc(NC(=O)NC3CCCCC3)cc2C(=O)N([C@@H](C)CO)C[C@H]1C	nt	nt	nt	10.6	nt	nt	nt	nt	nt
Cc1c(OCC(=O)C(C)(C)C)ccc2c3c(c(=O)oc12)CCCC3	6.4	nt	62.3*	-21.3	51.9	20.2	27.4	6.5	-50.1
Cc1cc(C(=O)Nc2cccc3c2O[C@H](CN(C)C(=O)Nc2ccc(F)cc2)[C@H](C)CN([C@H](C)CO)C3=O)n(C)n1	nt	nt	nt	0.4	nt	nt	nt	nt	nt
O=C1c2ccccc2NC(c2cccc(F)c2)N1Cc1ccco1 (stereo not drawn)	16.8	-9.0	64.6*	nt	15.7	9.1	20.3	14.8	-9.7
Cn1c(=O)c2c(nc(NCc3ccco3)n2Cc2ccc(Cl)cc2Cl)n(C)c1=O	1.6	59.3	66.6*	-1.4	4.9	58.1	67.0*	29.2*	20.2
Cc1cc(N/N=C/c2ccc(O)cc2O)nc(-n2nc(C)cc2C)n1	nt	98.9*	87.9*	25.0	29.0	83.8	59.6*	27.0*	-35.0
CN1c2ccc(Br)cc2[C@H]2[C@H](CCN2C(=O)Cc2cccnc2)[C@@H]1CO	nt	nt	nt	-32.5	nt	nt	nt	nt	nt
CN1/C(=C\C(=O)CN2C(=O)NC3(CCCCCC3)C2=O)C(C)(C)c2ccccc21	-2.7	112.7*	69.7*	28.8	-10.3	?	41.1	51.7*	-31.4
O=C(O)/C=C/C(=O)c1c(-c2ccccc2)[nH]c2ccccc12	23.0	-6.6	2.9	56.1	-13.3	3.3	nt	nt	nt
CCc1c(C)nc2cc(-c3ccc(OC)c(OC)c3)nn2c1N1CCC(C)CC1	5.3	5.6	1.9	nt	10.7	-0.9	nt	nt	nt
Cc1ccccc1NC(=S)N1CCN(Cc2ccc3c(c2)OCO3)CC1	20.7	-7.1	-2.9	5.5	-15.6	6.3	nt	nt	nt
C[C@H](CO)N1C[C@H](C)[C@H](CN(C)Cc2ccc(Cl)c(Cl)c2)OCCCC[C@H](C)Oc2ccc(NC(=O)c3ccccc3)cc2C1=O	nt	nt	nt	6.9	nt	nt	nt	nt	nt
O=C(COc1ccc([N+](=O)[O-])cc1)NNC(=O)Nc1ccc([N+](=O)[O-])cc1	38.5	20.2	97.9*	nt	3.4	16.2	-1.0	-10.1	-1.8
COCC(=O)N1CC2(C1)[C@H](c1ccc(-c3cccc(C)c3)cc1)[C@H](CO)N2C(=O)C1CC1	nt	nt	nt	-26.2	nt	nt	nt	nt	nt
Cc1ccc2c(c1)S/C(=C/c1ccc[n+](C)c1)N2CCO	-2.8	94.8*	55.1*	48.9	1.2	-14.4	34.9	3.1	-5.6
CC(NC(=O)c1cc(COc2ccc3ncccc3c2)on1)c1ccc(F)cc1 (stereo not drawn)	13.5	105.0*	57.8*	13.2	55.6	82.6	63.7*	42.9*	15.5
CC(=O)Nc1ccc(S(=O)(=O)N2CCC(C(N)=O)(N3CCCCC3)CC2)cc1	2.7	9.3	55.2*	7.1	0.8	-1.3	30.0	-0.7	13.7
CCOc1ccc(S(=O)(=O)N2CCCCC2)cc1NC(=O)c1cccnc1OCC	18.6	2.1	55.8*	-8.9	-2.1	12.5	27.7	18.6	-40.6
SMILES	Mdm2-MdmX inh	Beta cell apopt	Gli-Sufu antag	PAX8 inh HTS	CSC inhib	Shn3 inh set2	Gli antag conf	SufuKO cytotox	Wnt3a counter
CN1CCC(=C2c3ccccc3CC(=O)c3sccc32)CC1	25.9	-8.8	10.3	25.5	-15.1	2.1	24.1	4.7	7.3
CCOc1ccc(C(=O)c2ccccc2C(=O)O)cc1OCC	1.7	-6.5	-2.2	-8.2	-19.3	-4.7	nt	nt	nt
Cc1ccc(OCc2cc(C(=O)NC3CCCCC3)no2)cn1	19.5	nt	56.8*	-21.9	nt	62.1	27.0	17.5	-12.9
O=[N+]([O-])c1ccc(-c2ccc(S(=O)(=O)NCCN3CCCC3)cc2)cc1	33.7	nt	53.8	26.0	-7.9	41.3	29.4	10.0	-28.6
Cc1ccc(S(=O)(=O)N(CC(O)CN2CCCCC2)c2ccccc2)cc1 (stereo not drawn)	13.2	nt	57.6*	-4.7	-10.9	0.0	31.7	2.1	-22.5
CC(C)Sc1nc2sc(-c3ccccc3)cc2c(=O)n1N	11.1	-8.4	-15.3	nt	0.5	-1.4	nt	nt	nt
O=C(N[C@@H]1CCC(=O)N(CC[C@H](Sc2ccc(Br)cc2)c2ccccc2)CC1)OCc1ccccc1	21.4	1.3	-0.4	31.1	34.0	13.3	nt	nt	nt
CCCC(=O)Nc1ccc2c(c1)OC[C@@H](C)N(Cc1ccccc1F)C[C@H](C)[C@H](OC)CN(C)C2=O	nt	nt	nt	12.3	nt	nt	nt	nt	nt
O=C(NNC(=O)c1cc(F)c(F)cc1Cl)c1ccc(NS(=O)(=O)c2cccs2)cc1	25.7	3.6	-6.5	-11.1	-1.2	-25.1	nt	nt	nt
CCCN1[C@H](C(=O)OC)[C@@H](CO)[C@@H]2Cn3c(ccc(-c4ccccc4OC)c3=O)[C@@H]21	nt	nt	nt	-11.8	nt	nt	nt	nt	nt
Cc1ccc(C)c(NC(=O)CSc2nc(N)c(NC(=O)c3cccs3)c(=O)[nH]2)c1	nt	nt	1.9	-9.0	nt	7.7	nt	nt	nt
